Measured values published in PubChem BioAssay (NCI).
About 79,000 compounds went through this panel and 15% of them were active in at least one assay; those are over-represented in the sample as a whole. No stated cut-off is given here; in the data, active means growth inhibition above about 70%; inactive means the rest.

Key:
[1] = NCI Yeast Anticancer Drug Screen. Data for the rad50 strain (AID 155);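 further: 0% = growth of vehicle-only cultures of the same strain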; details: S. cerevisiae rad50 strain growth inhibition; at 50.0 µM; active compounds read high
In short: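 Cells are treated with compound, grown, and their growth is then scored against vehicle-only cultures of the same repair-deficient yeast strain.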

[2] = NCI Yeast Anticancer Drug Screen. Data for the mec2-1 strain (AID 157); details: S. cerevisiae mec2-1 strain, at 50.0 µM, active compounds read high
In short: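 Using mec2-1 yeast: add compound, measure growth, express inhibition versus vehicle-treated cultures.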

[3] = NCI Yeast Anticancer Drug Screen. Data for the sgs1 mgt1 strain (AID 161);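 further: 0% = growth of cultures given vehicle only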; details: S. cerevisiae sgs1 mgt1 strain, at 50.0 µM, active compounds read high
In short: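 This yeast growth screen uses a strain with defined DNA-repair lesions; compound-treated growth is compared with vehicle-treated growth.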

[4] = NCI Yeast Anticancer Drug Screen. Data for the cln2 rad14 strain (AID 165);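 further: 0% = growth equal to vehicle treated cultures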; details: S. cerevisiae cln2 rad14 strain, at 50.0 µM, active compounds read high
In short: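 Yeast strain cln2 rad14, bearing defects in cell cycle control and DNA repair, serves as the test system; values reflect growth inhibition compared with vehicle.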

[5] = NCI Yeast Anticancer Drug Screen. Data for the bub3 strain (AID 167); details: S. cerevisiae bub3 mutant strain, at 50.0 µM, active compounds read high
In short: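 Part of a panel of yeast mutants defective in DNA damage repair or cell cycle regulation. Each strain is grown with compound, and inhibition is calculated relative to solvent-treated cultures.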

[6] = NCI Yeast Anticancer Drug Screen. Data for the mlh1 rad18 strain (AID 175); details: S. cerevisiae mlh1 rad18 strain growth inhibition; at 50.0 µM; active compounds read high
In short: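 Steps: expose repair-defective yeast to compound; measure growth; express inhibition against vehicle-treated controls.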

Measured: growth inhibition

CN1CCCC(C(=O)c2ccccc2)C1 (stereo unspecified)
inactive: [1] 0.45% | [2] -5.1% | [3] -0.3% | [4] -18.9% | [5] -4.95% | [6] 3.75%

[C-]#[O+].[Cl][Ru]([Cl])([Cl])([Cl])[Cl]
inactive: [1] -7.05% | [2] -8.95% | [3] 35% | [4] -6.75% | [5] 11.3% | [6] 1.9%

CCCCC[CH2][Sn](=[O])[CH2]CCCCC
inactive: [1] 8.25% | [2] 3.35% | [3] -9.4% | [4] -24.6% | [5] 6.8% | [6] -11.4%

COc1ccc([N+](=O)[O-])cc1
inactive: [1] 23.6% | [2] -5.8% | [3] 12.6% | [4] 20.9% | [5] 1.1% | [6] -20.9%

N#CCO
inactive: [1] -3.7% | [2] 11.3% | [3] -9.1% | [4] -5.4% | [5] -3.4% | [6] -5.65%

CCC1NCCc2cc(OC)c(O)cc21 (stereo unspecified)
inactive: [1] -5.9% | [2] 0.35% | [3] -6.25% | [4] 1.4% | [5] 1.85% | [6] -11.4%

CNc1cccc2ccccc12
inactive: [1] -3.3% | [2] -14.1% | [3] -54.5% | [4] -36.5% | [5] -28.6% | [6] -0.35%

CC(C)/C=C/C1(C(C)C)C(=O)NC(=O)NC1=O
inactive: [1] 19.5% | [2] 9.5% | [3] -4.85% | [4] 14.1% | [5] 3.9% | [6] 3.1%

[C-]#[O+].[C-]#[O+].[C-]#[O+].[C-]#[O+].[Fe].[N-]=C(C(F)(F)F)C(F)(F)F
inactive: [1] -16.4% | [2] -19.8% | [3] -11.7% | [4] -0.25% | [5] -11.2% | [6] -25.4%

CCOP(=O)(OCC)/C(C#N)=C/c1cnc(C)[nH]1
inactive: [1] -52.4% | [2] 24% | [3] -36% | [4] 26.4% | [5] 16.1% | [6] -5.55%

[N-]=[N+]=CC(=O)CCC(=O)C=[N+]=[N-]
inactive: [1] 10.2% | [2] -24% | [3] -27.1% | [4] -19.5% | [5] -20.6% | [6] -67.8%

O=C(Nc1ccccc1)N(C1=NCC(CI)S1)c1ccc(F)cc1F (stereo unspecified)
inactive: [1] 18.3% | [2] 6.75% | [3] -6.95% | [4] 7.7% | [5] 2.95% | [6] -40.1%

COc1ccccc1-n1c(C)nc2ccccc2c1=O
inactive: [1] -5% | [2] -19.6% | [3] 6.2% | [4] 2.8% | [5] 19.7% | [6] 4.8%

N[C@@H]1CCCC[C@@H]1N.O=P([O-])([O-])CN(CP(=O)([O-])[O-])CP(=O)([O-])[O-].[Pt+2]
inactive: [1] -5.05% | [2] -6.4% | [3] -10.2% | [4] 14.9% | [5] -0.1% | [6] -21.1%

CC[CH2][Sn]([Br])([CH2]CC(=O)OC)[CH2]CC(=O)OC
inactive: [1] 16.5% | [2] 4.2% | [3] 50.1% | [4] -19.9% | [5] 9.85% | [6] 12.1%

CC(C)CCC1C(=O)N(C)C(=O)N(C)C1=O
inactive: [1] -9% | [2] -6.55% | [3] 3.15% | [4] -0.5% | [5] 0.55% | [6] 2.05%

C=CCOC(=O)Cc1ccccc1
inactive: [1] 20.5% | [2] -5.35% | [3] 4.9% | [4] -31.9% | [5] -39.2% | [6] -3.9%

NNC(N)=O
inactive: [1] 1.3% | [2] 23.1% | [3] -38.9% | [4] -18.3% | [5] -13.2% | [6] -14.8%

O.[Cr+3].[NH2-].[NH2-].[NH2-].[NH2-].[NH2-].[O-][Cl+3]([O-])([O-])O
inactive: [1] 16.6% | [2] 6.85% | [3] -0.4% | [4] 9.75% | [5] 3.85% | [6] -18.1%

c1ccc(N=Nc2ccccc2)cc1
inactive: [1] -1.25% | [2] -7.5% | [3] -4.2% | [4] -9.55% | [5] -5.15% | [6] 24.6%

O=C(O)Cc1ccc(O)c(O)c1.[Pt].c1ccc([PH+](c2ccccc2)c2ccccc2)cc1.c1ccc([PH+](c2ccccc2)c2ccccc2)cc1
inactive: [1] 43.2% | [2] 33.9% | [3] 37.8% | [4] 42.5% | [5] 26.5% | [6] 63.9%
